# Assay results reported in the supplement of paper PMC11001985.
# Values without a mark were called inactive.
# Compound: C#CCNC(=O)CCSSCCC(=O)NCCc1ccc(C=O)c(C=O)c1
# Assay: lysine labeling ratio R10:1 (500 µM / 50 µM probe), SILAC-ABPP in living cells; higher = lower intrinsic lysine reactivity toward the probe, active = 2 or less
# Conditions: HeLa; probe concentrations 500 vs 50 µM
# In short: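 The two probe levels, 50 µM and 500 µM, of an alkyne-tagged, disulfide-linked lysine probe were applied to living light and heavy SILAC HeLa cells in PBS at room temperature, and the labels were run in both forward and reverse orientation. Mixed lysates underwent biotin-azide click chemistry, trypsin digestion, neutravidin capture, DTT release and alkylation before LC-MS/MS on a TIMS-TOF Pro. R is the filtered median high-probe/low-probe MS1 peptide ratio for each lysine, summarised as the median over forward and reverse replicates. Nothing above 20 is reported; such values are set to 20.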
# Chain of UniProt Q13813 (Q13813 whole entry): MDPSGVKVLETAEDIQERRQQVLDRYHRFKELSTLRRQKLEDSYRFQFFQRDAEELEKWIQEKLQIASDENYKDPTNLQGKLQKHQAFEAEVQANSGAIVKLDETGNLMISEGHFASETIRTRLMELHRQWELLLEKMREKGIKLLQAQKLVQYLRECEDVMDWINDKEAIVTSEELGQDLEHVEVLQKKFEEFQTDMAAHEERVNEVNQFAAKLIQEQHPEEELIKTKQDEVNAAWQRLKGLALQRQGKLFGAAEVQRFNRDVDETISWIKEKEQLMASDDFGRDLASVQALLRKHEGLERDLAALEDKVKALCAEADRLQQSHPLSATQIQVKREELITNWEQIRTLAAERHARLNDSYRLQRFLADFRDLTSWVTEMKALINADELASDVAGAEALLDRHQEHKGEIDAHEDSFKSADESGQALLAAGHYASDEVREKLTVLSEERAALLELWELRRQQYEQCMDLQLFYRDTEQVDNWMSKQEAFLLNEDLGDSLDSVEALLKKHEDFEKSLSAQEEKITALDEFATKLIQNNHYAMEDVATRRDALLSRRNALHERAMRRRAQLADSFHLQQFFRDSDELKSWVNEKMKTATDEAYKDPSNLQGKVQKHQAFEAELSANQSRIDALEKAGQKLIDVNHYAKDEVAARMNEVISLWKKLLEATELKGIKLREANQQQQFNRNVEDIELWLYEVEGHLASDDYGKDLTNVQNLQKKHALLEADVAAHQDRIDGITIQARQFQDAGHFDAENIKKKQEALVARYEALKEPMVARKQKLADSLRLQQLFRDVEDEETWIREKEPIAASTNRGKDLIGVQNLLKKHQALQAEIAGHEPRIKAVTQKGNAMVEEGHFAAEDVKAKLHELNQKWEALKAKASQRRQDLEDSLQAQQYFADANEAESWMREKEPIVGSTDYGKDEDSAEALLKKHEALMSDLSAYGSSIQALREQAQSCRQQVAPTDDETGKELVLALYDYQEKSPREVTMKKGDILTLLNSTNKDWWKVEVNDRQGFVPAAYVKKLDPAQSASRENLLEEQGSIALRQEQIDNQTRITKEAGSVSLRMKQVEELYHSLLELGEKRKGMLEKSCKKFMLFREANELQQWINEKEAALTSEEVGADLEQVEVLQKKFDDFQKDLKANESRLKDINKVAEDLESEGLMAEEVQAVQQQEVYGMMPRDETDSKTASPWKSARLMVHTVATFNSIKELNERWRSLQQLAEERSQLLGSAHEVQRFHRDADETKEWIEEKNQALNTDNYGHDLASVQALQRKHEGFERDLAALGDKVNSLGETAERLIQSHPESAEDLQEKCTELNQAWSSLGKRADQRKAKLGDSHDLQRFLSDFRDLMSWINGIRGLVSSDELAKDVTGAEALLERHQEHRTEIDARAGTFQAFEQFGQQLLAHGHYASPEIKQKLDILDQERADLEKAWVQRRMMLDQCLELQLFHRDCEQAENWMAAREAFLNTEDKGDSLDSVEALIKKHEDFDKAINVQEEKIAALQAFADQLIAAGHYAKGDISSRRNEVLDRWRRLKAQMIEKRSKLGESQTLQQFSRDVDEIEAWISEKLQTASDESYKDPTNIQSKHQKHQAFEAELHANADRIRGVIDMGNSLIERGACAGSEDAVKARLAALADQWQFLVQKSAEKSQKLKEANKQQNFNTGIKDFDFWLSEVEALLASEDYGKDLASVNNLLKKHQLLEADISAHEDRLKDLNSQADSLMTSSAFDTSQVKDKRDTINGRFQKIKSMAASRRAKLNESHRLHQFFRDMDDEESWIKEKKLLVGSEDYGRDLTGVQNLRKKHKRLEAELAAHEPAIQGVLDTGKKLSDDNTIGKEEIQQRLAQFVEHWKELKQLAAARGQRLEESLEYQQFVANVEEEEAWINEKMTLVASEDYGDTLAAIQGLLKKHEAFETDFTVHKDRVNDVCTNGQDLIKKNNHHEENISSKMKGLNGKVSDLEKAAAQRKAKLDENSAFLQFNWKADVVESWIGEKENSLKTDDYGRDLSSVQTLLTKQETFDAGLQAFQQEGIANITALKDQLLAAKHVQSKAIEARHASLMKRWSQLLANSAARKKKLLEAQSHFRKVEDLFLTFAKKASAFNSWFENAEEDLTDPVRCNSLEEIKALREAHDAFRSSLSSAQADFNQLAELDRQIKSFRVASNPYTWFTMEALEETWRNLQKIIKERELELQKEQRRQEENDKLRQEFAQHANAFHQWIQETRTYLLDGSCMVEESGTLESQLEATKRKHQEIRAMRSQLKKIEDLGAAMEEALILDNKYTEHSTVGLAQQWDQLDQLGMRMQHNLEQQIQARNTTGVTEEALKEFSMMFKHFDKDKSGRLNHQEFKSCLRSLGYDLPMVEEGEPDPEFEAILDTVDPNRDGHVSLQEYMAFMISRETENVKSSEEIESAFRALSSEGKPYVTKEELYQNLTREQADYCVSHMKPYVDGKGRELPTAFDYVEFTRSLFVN
# Chain of UniProt Q9BVK6 (Q9BVK6 whole entry): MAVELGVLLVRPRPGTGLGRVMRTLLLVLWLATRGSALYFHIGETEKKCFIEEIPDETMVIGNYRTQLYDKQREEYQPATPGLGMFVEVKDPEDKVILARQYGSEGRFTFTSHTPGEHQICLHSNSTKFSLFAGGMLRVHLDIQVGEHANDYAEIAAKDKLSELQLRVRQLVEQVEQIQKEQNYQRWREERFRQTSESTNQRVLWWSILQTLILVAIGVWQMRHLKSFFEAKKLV
# Chain of UniProt P32004 (P32004 whole entry): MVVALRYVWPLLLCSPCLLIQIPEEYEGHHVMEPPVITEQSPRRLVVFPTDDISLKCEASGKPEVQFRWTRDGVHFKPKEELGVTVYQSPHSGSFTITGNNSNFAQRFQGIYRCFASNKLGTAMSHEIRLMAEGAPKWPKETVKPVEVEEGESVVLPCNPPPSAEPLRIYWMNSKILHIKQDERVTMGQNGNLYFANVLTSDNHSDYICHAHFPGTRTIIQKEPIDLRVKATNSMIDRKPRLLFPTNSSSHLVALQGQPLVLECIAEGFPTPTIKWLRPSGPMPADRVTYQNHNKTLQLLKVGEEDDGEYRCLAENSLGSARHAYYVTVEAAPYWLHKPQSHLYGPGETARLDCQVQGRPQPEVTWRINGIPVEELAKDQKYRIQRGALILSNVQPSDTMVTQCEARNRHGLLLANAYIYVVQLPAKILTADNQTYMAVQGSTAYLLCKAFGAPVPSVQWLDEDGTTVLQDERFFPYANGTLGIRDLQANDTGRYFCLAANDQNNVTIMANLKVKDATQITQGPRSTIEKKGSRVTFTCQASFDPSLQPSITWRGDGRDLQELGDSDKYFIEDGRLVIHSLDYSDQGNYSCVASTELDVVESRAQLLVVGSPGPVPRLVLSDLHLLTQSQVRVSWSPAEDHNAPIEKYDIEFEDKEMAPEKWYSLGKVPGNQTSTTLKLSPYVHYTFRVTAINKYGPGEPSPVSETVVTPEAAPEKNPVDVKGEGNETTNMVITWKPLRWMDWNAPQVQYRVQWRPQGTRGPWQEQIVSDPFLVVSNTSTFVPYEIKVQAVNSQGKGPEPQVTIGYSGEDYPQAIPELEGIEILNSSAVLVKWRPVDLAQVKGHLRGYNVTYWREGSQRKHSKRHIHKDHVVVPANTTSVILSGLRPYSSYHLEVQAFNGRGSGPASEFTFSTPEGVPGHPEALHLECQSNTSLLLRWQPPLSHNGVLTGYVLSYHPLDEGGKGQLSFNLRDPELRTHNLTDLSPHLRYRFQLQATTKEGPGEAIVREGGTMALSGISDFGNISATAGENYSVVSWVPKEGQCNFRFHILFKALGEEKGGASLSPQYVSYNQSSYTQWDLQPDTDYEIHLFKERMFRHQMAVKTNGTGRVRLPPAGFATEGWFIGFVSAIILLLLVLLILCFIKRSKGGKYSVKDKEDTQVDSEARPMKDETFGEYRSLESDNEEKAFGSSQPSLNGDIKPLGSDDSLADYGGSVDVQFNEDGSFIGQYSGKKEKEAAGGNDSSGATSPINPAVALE
# Chain of UniProt O43707 (O43707 whole entry): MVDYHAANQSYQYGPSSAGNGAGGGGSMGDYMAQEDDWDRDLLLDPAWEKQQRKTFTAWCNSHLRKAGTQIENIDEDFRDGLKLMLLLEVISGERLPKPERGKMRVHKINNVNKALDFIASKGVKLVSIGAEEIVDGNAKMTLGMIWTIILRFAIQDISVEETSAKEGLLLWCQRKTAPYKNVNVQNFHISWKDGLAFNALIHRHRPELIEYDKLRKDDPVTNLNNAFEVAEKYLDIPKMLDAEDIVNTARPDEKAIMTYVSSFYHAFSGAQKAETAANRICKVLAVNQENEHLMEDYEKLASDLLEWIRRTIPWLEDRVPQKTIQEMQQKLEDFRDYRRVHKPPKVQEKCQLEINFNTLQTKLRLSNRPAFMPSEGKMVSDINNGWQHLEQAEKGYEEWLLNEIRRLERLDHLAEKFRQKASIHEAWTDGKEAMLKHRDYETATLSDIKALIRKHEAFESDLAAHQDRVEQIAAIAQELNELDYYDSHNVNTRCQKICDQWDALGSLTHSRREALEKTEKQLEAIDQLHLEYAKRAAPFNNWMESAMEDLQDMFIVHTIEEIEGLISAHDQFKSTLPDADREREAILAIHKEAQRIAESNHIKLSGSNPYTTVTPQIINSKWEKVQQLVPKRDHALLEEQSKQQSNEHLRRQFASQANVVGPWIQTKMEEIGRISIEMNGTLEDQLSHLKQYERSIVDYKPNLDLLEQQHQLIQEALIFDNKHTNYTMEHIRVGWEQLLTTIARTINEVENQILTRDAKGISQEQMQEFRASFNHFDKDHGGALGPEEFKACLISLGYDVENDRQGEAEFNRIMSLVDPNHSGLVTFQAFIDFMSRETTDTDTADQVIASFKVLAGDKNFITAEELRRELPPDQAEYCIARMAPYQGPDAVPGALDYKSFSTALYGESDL
# Chain of UniProt P30044 (P30044 whole entry): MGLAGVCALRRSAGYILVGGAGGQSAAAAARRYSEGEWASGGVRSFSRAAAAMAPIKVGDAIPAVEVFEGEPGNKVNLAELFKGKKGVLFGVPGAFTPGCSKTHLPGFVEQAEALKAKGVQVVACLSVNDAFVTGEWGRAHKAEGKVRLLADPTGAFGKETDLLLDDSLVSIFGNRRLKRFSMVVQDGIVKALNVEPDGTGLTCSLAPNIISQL
row,Target,lysine labeling ratio R10:1
1,FLOT1 (lysine site: K246) (UniProt O75955),2.54
2,TPI1 (lysine site: K194) (UniProt P60174),1.22 (active)
3,BPTF (lysine site: K609) (UniProt Q12830),8.91
4,PNN (lysine site: K157) (UniProt Q9H307),1.95 (active)
5,NRP1 (lysine site: K504) (UniProt O14786),6.03
6,UniProt P55072 (lysine site: K236),2.76
7,SLC44A2 (lysine site: K62) (UniProt Q8IWA5),2.64
8,PPIB (lysine site: K98) (UniProt P23284),1.78 (active)
9,PRDX5 (lysine site: K146) (UniProt P30044),1.62 (active)
10,GAS1 (lysine site: K140) (UniProt P54826),3.54
11,SPTAN1 (lysine site: K229) (UniProt Q13813),3.87
12,FGB (lysine site: K422) (UniProt P02675),2.18
13,UniProt Q15149 (lysine site: K923),9.2
14,LAMB1 (lysine site: K1746) (UniProt P07942),3.26
15,FN1 (lysine site: K269) (UniProt P02751),9.87
16,CLTC (lysine site: K389) (UniProt Q00610),5.78
17,TFRC (lysine site: K177) (UniProt P02786),2.39
18,XRCC5 (lysine site: K648) (UniProt P13010),1.9 (active)
19,HNRNPM (lysine site: K698) (UniProt P52272),0.67 (active)
20,TMED9 (lysine site: K95) (UniProt Q9BVK6),4.55

row,Target,lysine labeling ratio R10:1
1,GSN (lysine site: K239) (UniProt P06396),4.08
2,MSN (lysine site: K412) (UniProt P26038),3.35
3,SMOC1 (lysine site: K308) (UniProt Q9H4F8),4.95
4,ACTN4 (lysine site: K592) (UniProt O43707),6.67
5,UniProt P62854 (lysine site: K113),7.15
6,ATAD3B (lysine site: K214) (UniProt Q5T9A4),2.61
7,L1CAM (lysine site: K301) (UniProt P32004),4.21
8,LAMP1 (lysine site: K137) (UniProt P11279),2.74
9,TCP1 (lysine site: K126) (UniProt P17987),2.14
10,FSCN1 (lysine site: K220) (UniProt Q16658),4.2
11,MAGT1 (lysine site: K66) (UniProt Q9H0U3),4.14
12,PTPRS (lysine site: K370) (UniProt Q13332),2.37
13,TXNDC5 (lysine site: K429) (UniProt Q8NBS9),0.74 (active)
14,IGF2R (lysine site: K1576) (UniProt P11717),0.605 (active)
15,UniProt P02533 (lysine site: K297),2.74
16,HSPA5 (lysine site: K382) (UniProt P11021),1.18 (active)
17,CTTN (lysine site: K272) (UniProt Q14247),1.57 (active)
18,UniProt Q8WXI7 (lysine site: K13384),7.85
19,SPTAN1 (lysine site: K803) (UniProt Q13813),1.86 (active)
20,LAMA5 (lysine site: K255) (UniProt O15230),2.33
